{"source": "PubChem BioAssay (Tox21)", "note": "Active and inactive are the calls of the source. A call without a number means that no potency is given here. The call rests on the fitted dose curve."}
{"molecular_target": "Acetylcholinesterase (Homo sapiens) (UniProt P22303)", "sequence (P22303 whole entry, looked up)": "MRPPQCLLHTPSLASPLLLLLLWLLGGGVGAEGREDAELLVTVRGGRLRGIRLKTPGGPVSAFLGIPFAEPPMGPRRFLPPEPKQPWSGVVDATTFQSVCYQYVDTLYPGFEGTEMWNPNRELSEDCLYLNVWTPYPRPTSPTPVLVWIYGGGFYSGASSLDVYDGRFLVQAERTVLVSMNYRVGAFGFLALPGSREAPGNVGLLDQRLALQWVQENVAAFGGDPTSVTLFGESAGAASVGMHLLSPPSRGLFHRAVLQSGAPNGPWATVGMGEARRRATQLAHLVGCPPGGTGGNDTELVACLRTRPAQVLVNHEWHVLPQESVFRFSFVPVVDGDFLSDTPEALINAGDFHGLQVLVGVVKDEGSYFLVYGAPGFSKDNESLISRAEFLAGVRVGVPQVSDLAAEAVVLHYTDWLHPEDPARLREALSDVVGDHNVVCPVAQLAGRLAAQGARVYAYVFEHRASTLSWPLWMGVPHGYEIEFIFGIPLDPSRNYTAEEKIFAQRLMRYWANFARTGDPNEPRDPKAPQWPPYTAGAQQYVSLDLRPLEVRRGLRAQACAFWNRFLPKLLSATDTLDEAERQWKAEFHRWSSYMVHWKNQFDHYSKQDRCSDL", "test": "Acetylcholinesterase (AChE) small molecule antagonists: enzyme-based qHTS assay with human liver microsomes (AID 1347399); further: nearly all actives have a fitted effect of over 60% in size", "conditions": "Potency: qHTS inhibition; outcome: qHTS inhibition; series mostly up to 115 µM", "method_in_brief": "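Recombinant human AChE (50 mU/mL in the enzyme mix) and human liver microsomes (0.25 mg/mL final) were preincubated with compound and NADPH (0.25 mg/mL final) for 30 min at 37 C. Acetylthiocholine/DTNB was then added; thiocholine was read colorimetrically after 10 min at room temperature.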"}
{"smiles": "O=C(O)c1ccco1", "Potency": "inactive"}
{"smiles": "CN(C)c1ccc(O)c2c1C[C@H]1C[C@H]3[C@H](N(C)C)C(=O)C(C(N)=O)=C(O)[C@@]3(O)C(=O)C1=C2O", "Potency": "inactive"}
{"smiles": "CC/C(C)=N/O", "Potency": "inactive"}
{"smiles": "CC1(C)O[C@H]2CC(=O)OC[C@]23[C@H]2CC[C@@]4(C)[C@H](c5ccoc5)OC(=O)[C@H]5O[C@]54[C@]2(C)C(=O)C[C@@H]13", "Potency": "inactive"}
{"smiles": "CCc1oc2ccccc2c1C(=O)c1cc(Br)c(O)c(Br)c1", "Potency": "inactive"}
{"smiles": "C[C@H]1O[C@H](O[C@H]2[C@H](O)[C@@H](O)[C@@H](O[C@H]3[C@H](O)[C@@H](O)[C@H](O)O[C@@H]3CO)O[C@@H]2CO)[C@H](O)[C@@H](O)[C@@H]1N[C@H]1C=C(CO)[C@@H](O)[C@H](O)[C@H]1O", "Potency": "inactive"}
{"smiles": "CCc1c(C(=O)NN2CCCCC2)nn(-c2ccc(Cl)cc2Cl)c1-c1ccc(Br)cc1", "Potency": "inactive"}
{"smiles": "Oc1ccc2c(c1)OC[C@@H](N1CCC(O)(c3ccc(F)cc3)CC1)[C@H]2O", "Potency": "inactive"}
{"smiles": "CC(=O)c1c(C)c([N+](=O)[O-])c(C(C)(C)C)c([N+](=O)[O-])c1C", "Potency": "inactive"}
{"smiles": "C=CCc1cc(OC)c(O)c(C(=O)NCCO)c1", "Potency": "inactive"}
{"smiles": "CCCOC(=O)C(C)O", "note": "(centres undefined)", "Potency": "inactive"}
{"smiles": "CCOCCO", "Potency": "inactive"}
{"smiles": "C=CCOC(=O)C(=C)C", "Potency": "inactive"}
{"smiles": "COc1ccccc1Oc1c(NS(=O)(=O)c2ccc(C(C)(C)C)cc2)nc(-c2ncccn2)nc1OCCO", "Potency": "inactive"}
